BRCA1 expr act – activators of BRCA1 expression; MCF7-BRCA1-FFLuc reporter, luminescence, 48 h; response scale: scaled: vehicle 0%, 10 µM genistein 100%; Potency, µM (top dose mostly 46.1 µM), for inactives: at the highest dose activation, hits mostly activators; AID 624202; actives 1.1% (n = 380,000); further: potency means the concentration at half of the fitted maximal effect; nearly all actives have a fitted effect of over 80% in size
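MCF7-BRCA1-FFLuc cells, 2000/well in phenol-red-free MEM, attached 2 h then treated 48 h at 37 C. Luciferase luminescence read 15 min after reagent; normalized to genistein maximum activation (10microM) and DMSO, concentration-response fitted.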
Nrf2 ARE act – Nrf2 pathway activation. AREc32 ARE-luciferase reporter (MCF7-derived line), luminescence, 24 h. Potency, µM (series often up to 46.1 µM), inactives show at the highest dose activation, most hits filed as activators. actives 0.31% (n = 410,000). AID 624171; further: potency means the concentration at half of the fitted maximal effect; % of control where 0% means no effect; nearly all actives have a fitted effect of over 65% in size
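Quantitative high-throughput format: AREc32 reporter cells, 1000 per well, received compound by pin transfer and were incubated 24 hr at 37 deg C, 5% CO2, before Steady-Glo luminescence detection.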
IL2 activator – IL-2 activation | AID 652025 | IL-2 activation reporter assay, cell-based qHTS; stimulated with anti-CD3/CD4/CD28 beads; in transgenic mouse T cells | actives 0.065% (n = 360,000) | activation, % (series mostly up to about 46 µM); in the data active means activation above about 50%; inconclusive means mostly about 30% to 49%; further: 0% is about no effect
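Readout is EGFP and DsRed signal by fluorescent plate cytometry after 18 h at 37 degrees C. Transgenic mouse T cells (750/well) received compound for 60 min before bead stimulation (anti-CD3, anti-CD4, anti-CD28); memory T cells served as non-tolerant control.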
ELG1 DNA repair – inhibitors of ELG1-dependent DNA repair in HEK293T cells; HEK293T ELG1-luciferase reporter, luminescence, 16 h; DNA damage induced by 5-fluorouridine; actives 2.3% (n = 330,000); Potency, µM (titrated, usually from 46.1 µM), for inactives: at the highest dose activity change, negative = inhibition, usual class: inhibitors; further: potency means the concentration at half of the fitted maximal effect; on the % scale 0 is the no-effect control and ±100 the full control effect; nearly all actives have a fitted effect of over 55% in size
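In this reporter screen, reduction of luminescence relative to DMSO vehicle indicated activity. Compounds and 5-fluorouridine were added together to 2,000 cells per well, incubated for 16 hr at 37 °C, then developed with ONE-Glo.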
* = called active by the depositor; ? = inconclusive; · = no result given; [ ] = remark or other dose. In the library only some 3.1% were active in any assay of this set; here they are far more common. Unless noted, the call rests on the fitted dose curve; in most records, active means well fitted curve in the direction sought with a large enough effect; inconclusive means small, poorly fitted or top-dose-only effect, or another doubt; inactive means no such curve, though single readings can be large; an effect the other way counts as inactive or inconclusive.

SMILES | BRCA1 expr act | Nrf2 ARE act | IL2 activator | ELG1 DNA repair
CCN1/C(=C/c2ccc3cc(C)ccc3[n+]2CC)Sc2ccccc21 | -66.6% | -3.2% | 90.4* | ?
CCCC1(c2ccccc2)NC(=O)N(CC(=O)c2[nH]c(C)c(C(=O)OCC)c2C)C1=O (stereo unspecified) | -60.8% | 8.9% | -0.2 | 18.4µM*
N#Cc1nc(-c2ccccc2)cc(-c2ccccc2)n1 | -7.5% | · | · | ·
Cc1ccc(C)c(N2N=C(C(=O)OCC(=O)N(C)c3ccccc3)CCC2=O)c1 | -9.2% | 0.2% | 0.2 | 3.1%
O=C(c1cccc(Cl)c1)N1c2ncnn2C2(CCCCC2)[C@@H]2CCCC[C@@H]21 | · | -0.7% | · | ·
Cc1ccc(-n2nnnc2SCC(=O)NC(=O)Nc2ccc3c(c2)OCCO3)cc1 | ? | 2.9% | 1.1 | ?
c1ccc(-c2ccc(-c3ccccn3)s2)nc1 | 25.0% | ? | -0.5 | ?
CN(C)c1ccc(/C=C/c2ccncc2)cc1 | 7.94µM* | 5.0% | 1.1 | ?
Cn1nc(C(C)(C)C)cc1C(=O)N1CCCCC1c1cc(C(=O)Nc2ccccc2)no1 (stereo unspecified) | -13.9% | 3.4% | -0.5 | ·
O=S(=O)(c1ccc2ccccc2c1)N1CCN(C(=S)Nc2ccc(F)cc2)CC1 | -69.3% | 0.0%[9.22 µM] | -0.1 | 18.4µM*
O=C(COCc1cc(-c2ccco2)on1)Nc1cccc(O)c1 | · | 22.2% | · | ·
CCOC(=O)c1ccc(N2CCN(c3ccccc3F)CC2)c(NC(=O)Nc2cccc(OC)c2)c1 | -58.3% | 2.4% | 0.5 | 16.4µM*
CC(C)(C)c1ccc(C(=O)Nc2sc3c(c2C(=O)O)CCC3)cc1 | -32.1% | -1.5% | 0.7 | 3.66µM*
CCCN(CC(=O)Nc1ccccc1C)C(=O)CCl | -97.8% | ? | -1.0 | 7.3µM*
Cc1ccc(S(=O)(=O)c2cn(Cc3ccccc3Cl)c3ccc(F)cc3c2=O)cc1 | · | 0.7% | · | ·
CCCCn1nnnc1C(c1cc2ccccc2o1)N1CCN(c2cc(C)nc3ccccc23)CC1 (stereo unspecified) | -63.6% | 4.2% | -0.3 | ·
CCOC(=O)N1CCC2(CC1)OC(=O)C(C)=C2C(=O)NCc1cccc(F)c1 | · | -0.7% | · | ·
CCN(CCn1cccn1)C(=O)c1cc(COc2ccccc2SC)on1 | 11.2µM* | 3.3% | -2.0 | ?
CC(C)(C)OC(=O)C[C@H]1C/C=C\C[C@@H](CC(=O)N(CCO)Cc2ccccc2)C(=O)N2CCC[C@H]2COC1=O | 9.7% | 2.8% | -0.8 | 23.1µM*
Cc1ccc(C(C)C)c(OCC(=O)Nc2ccc(N3CCOCC3)cc2N2CCOCC2)c1 | -21.8% | 0.1% | 1.2 | 18.3µM*
Cc1cc(C)c(S(=O)(=O)N2CCN(CCN3C(=O)c4cccc5cccc(c45)C3=O)CC2)cc1[N+](=O)[O-] | · | · | · | 3.66µM*
Cc1ccc2nc(NC(=O)C3CCCN(S(=O)(=O)c4cccc5nsnc45)C3)sc2c1 (stereo unspecified) | -2.2% | 0.0% | -1.8 | 18.4µM*
CC(C)(C)C1CCc2c(sc(NC(=O)c3cc4ccccc4c(=O)o3)c2C(N)=O)C1 (stereo unspecified) | · | -0.9% | · | ·
COc1ccc(CNC(=O)C(=O)NCC(c2cccs2)S(=O)(=O)c2ccc(C)cc2)cc1 (stereo unspecified) | · | 3.1% | · | ·
Nc1nc(N)nc(-c2cc(O)ccc2O)n1 | 14.3% | -1.8% | -0.5 | 1.16µM*
SMILES | BRCA1 expr act | Nrf2 ARE act | IL2 activator | ELG1 DNA repair
Cc1[nH]c2ccccc2c1C(=O)CSc1nc2cc(S(=O)(=O)N3CCCCC3)ccc2o1 | -68.4% | 2.3% | -3.5 | 14.6µM*
COc1ccc(-c2nnc(SCC(=O)N3CCOCC3)o2)cc1 | ? | -0.6% | -0.8 | ?
Cc1ccccc1-n1nnnc1SCC(=O)c1c(N)n(C2CC2)c(=O)[nH]c1=O | -4.3% | -0.9% | -1.1 | 20.6µM*
O=C(NCc1ccccc1)C(=O)Nc1nccs1 | -22.3% | 0.0% | 3.8 | 26.2%
CCOC(=O)c1c(C)c(-c2ccccc2)n(CC(=O)NCCc2ccc(C)cc2)c1C | 4.7% | 0.6% | · | ·
CC(=O)NC(c1cccc(F)c1)c1nc(-c2ccoc2)cs1 (stereo unspecified) | 13.2% | 5.0% | 2.1 | ·
COc1ccccc1N1CCN(/N=C\c2ccccc2)CC1 | ? | 5.3% | -0.6 | 0.0%
Cc1cc(C)nc(NC(=O)Nc2ccc(F)cc2F)n1 | 3.98µM* | -0.4% | -1.0 | ?
NC(Cc1ccccc1)c1csc(Nc2nccc(C(F)(F)F)n2)n1 (stereo unspecified) | -32.3% | 5.4% | -0.5 | ·
COc1cccc2[nH]c3c(N4CCC5(CC4)OCCO5)ncnc3c12 | -32.6% | 3.2% | 1.2 | -10.9%
CN(C)c1ccc(C(C[N+](=O)[O-])c2c(N)n(C)c(=O)n(C)c2=O)c(F)c1C#N (stereo unspecified) | -63.5% | ? | -0.8 | -8.0%
O=C(CNC(=O)c1cccc(F)c1)N/N=C/c1cc(Br)ccc1OCc1ccccc1 | 25.1% | 0.2% | -4.6 | ?
CCc1cccc(CC)c1NC(=O)C(Cc1ccccc1)NS(=O)(=O)c1cccc2nsnc12 (stereo unspecified) | · | 3.4% | · | ·
COc1ccc(CCNC(=O)CCCCn2c(=O)c3ccccc3n(Cc3ccc(Cl)cc3)c2=O)cc1OC | -21.8% | 6.8% | · | ·
CCC(=O)C1=C(c2cccc([N+](=O)[O-])c2)N(C(=O)CC)n2c(nnc2-c2ccccc2)S1 | · | 2.7% | · | ·
Cc1c(C(=O)N2CCC(C(=O)Nc3ccc(F)cc3)CC2)sc2nc[nH]c(=O)c12 | · | 0.8% | · | ·
CC(=O)c1ccc(OCc2cc(C(=O)N(C)Cc3cc(C)no3)no2)cc1 | 66.1% | 1.8% | -2.3 | ?
COc1ccc(C(=O)Nc2ccc(N3CCN(C(=O)c4cccs4)CC3)cc2)cc1Br | -34.5% | 0.7% | -0.3 | 13µM*
Cc1nc2cc(NC(=O)c3ccco3)ccc2n1C | -10.6% | -0.7% | -2.0 | ?
CCOC(=O)c1cc(C(=O)Nc2ccc(C)c(F)c2)nn1C | 10µM* | 3.2% | 4.1 | ?
COC(=O)N/N=C\c1ccc(OC/C=C/c2ccccc2)cc1 | 7.08µM* | 0.4% | 0.8 | 2.1%
COc1cc(/C=N/Nc2ccccc2[N+](=O)[O-])cc(OC)c1O | -26.9% | 10µM* | -0.3 | 1.6%
COc1ccc(OC)c(NC(=O)C2CCCN(S(=O)(=O)c3ccc(-n4cnnn4)cc3)C2)c1 (stereo unspecified) | ? | -0.3% | -0.2 | 25.9µM*
Cc1cccc(N2CCN(C(=O)C3CCCN(S(=O)(=O)c4cnc[nH]4)C3)CC2C)c1 (stereo unspecified) | -21.3% | -0.5% | -1.7 | 23.1µM*
COc1ccc(/C=N/n2c(C)nc3ccccc3c2=O)cc1OC | 26.2% | 0.2% | -3.2 | 6.0%
COc1cc(C(=O)N/N=C/c2sc(N3CCOCC3)nc2-c2ccccc2)cc(OC)c1OC | -23.1% | 0.5% | -0.1 | 11.6µM*
Cc1cc(N2CCCC2=O)cc(C)c1S(=O)(=O)NCCOc1ccc(C(C)(C)C)cc1 | -74.8% | 0.4% | -1.2 | 20.6µM*
O=C(N/N=C/C(Cl)=C/c1ccccc1)c1ccco1 | 1.3% | ? | 1.5 | ?
CN(C(=O)c1cc(-c2ccc3c(c2)OCO3)on1)c1ccccc1 | 2.82µM* | 2.3% | -2.6 | ?

Screening results (PubChem)
